Screening data from PubChem.
The full list was thinned out, with hits kept by preference.
ID4 binder – ID4 (human) binding. P47928. small molecule microarray, Flag-ID4 binding, fluorescence F/B. calls only. hit rate 1.2% among 31,000; call rule not given here;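 note: a binder raises fluorescence above local background on the spot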
Target sequence (P47928 whole entry, looked up): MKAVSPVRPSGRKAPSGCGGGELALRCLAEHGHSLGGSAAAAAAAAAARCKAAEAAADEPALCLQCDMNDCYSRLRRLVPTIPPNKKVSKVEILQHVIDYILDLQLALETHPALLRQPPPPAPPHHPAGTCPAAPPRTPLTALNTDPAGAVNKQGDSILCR
Calls only; 0 = inactive; + = active, no number.

SMILES | ID4 binder
C[C@@H]1CN([C@@H](C)CO)C(=O)c2cccc(NC(=O)c3nc4ccccc4s3)c2O[C@H]1CN(C)C(=O)Nc1cccc2ccccc12 | 0
O=C(N[C@@H](Cc1ccccc1)Cn1cc(CN2C(=O)COC[C@H]2c2ccccc2)nn1)c1ccccc1 | 0
CC(=O)Nc1ccc(-n2c(CCC(=O)O)ccc2-c2ccc(C)cc2)cc1 | +
COc1ccc(CN(C)C[C@@H]2Oc3ccc(NC(=O)Nc4ccc(OC)cc4)cc3CC(=O)N([C@@H](C)CO)C[C@H]2C)cc1 | 0
C[C@@H]1CN([C@H](C)CO)C(=O)c2cccc(NC(=O)c3cnccn3)c2O[C@@H]1CN(C)C(=O)Nc1ccccc1 | 0
O=[N+]([O-])c1ccc(S(=O)(=O)NCc2cccnc2)cc1 | 0
Cc1cccc(C)c1OCC(=O)Nc1ccccc1C(=O)Nc1ccc(C(=O)O)cc1 | 0
O=C(Nc1sc2c(c1C(=O)NCc1cccnc1)CCCC2)c1ccc(Cl)cc1 | 0
O=C(O)c1cccc(CSc2nnc(-c3ccco3)o2)c1 | +
CCC(C)C(OC1OC(C)C(O)C(O)C1O)C(C)C(=O)C(C)/C=C(\C)CC(C)C(O)C(C)C(=O)O (stereo not drawn) | 0
C[C@H]1CN([C@@H](C)CO)C(=O)Cc2cc(NC(=O)Cc3ccccc3)ccc2O[C@@H]1CN(C)C(=O)Nc1ccc2c(c1)OCO2 | 0
CCc1ccc(OCC(=O)Nc2cc(OC)ccc2OC)c(Br)c1 | 0
C[C@@H]1CN([C@@H](C)CO)C(=O)c2cccc(NC(=O)c3cnccn3)c2O[C@@H]1CN(C)C(=O)Nc1ccccc1 | 0
CNC[C@H]1OCCCC[C@H](C)Oc2ccc(NS(=O)(=O)c3cccs3)cc2C(=O)N([C@@H](C)CO)C[C@@H]1C | +
COC(=O)c1cn(CCCNC(=O)[C@H](Cc2ccccc2)NS(=O)(=O)c2ccc(C)cc2)nn1 | +
COc1cc(OC)cc(-c2nnc(SCC(=O)Nc3ccc(F)cc3)o2)c1 | 0
COc1ccc(CN(C)C[C@@H]2Oc3ccc(NC(=O)Cc4cn(C)c5ccccc45)cc3CC(=O)N([C@@H](C)CO)C[C@H]2C)cc1 | +
COc1ccc(NC(=S)NCc2cccnc2)cc1OC | 0
CNC[C@@H]1OCCCC[C@H](C)Oc2ccc(NS(=O)(=O)c3cccs3)cc2C(=O)N([C@@H](C)CO)C[C@H]1C | 0
COc1cc(SC)ccc1C(=O)NCCc1c[nH]c2ccccc12 | 0
COCCOC(=O)N1C(=O)[C@@]2(c3ccccc31)[C@H](c1ccccc1OCCO)N1[C@H](c3ccccc3)[C@H](c3ccccc3)OC(=O)[C@H]1[C@@H]2C(=O)N1CCc2cc(OC)c(OC)cc2C1 | 0
O=S(=O)(NCc1ccccn1)c1cc(Cl)c(Cl)cc1Cl | 0
Cc1ccc(-c2csc3nnc(SCC(=O)Nc4ccc5c(c4)OCCO5)n23)cc1 | 0
CNC[C@H]1OCCCC[C@H](C)Oc2ccc(NS(=O)(=O)c3cccs3)cc2C(=O)N([C@@H](C)CO)C[C@H]1C | 0
COc1cc2nccc(Oc3ccc(NC(=O)Nc4ccc(F)cc4F)c(F)c3)c2cc1OC | +
SMILES | ID4 binder
CNC[C@@H]1Oc2ccc(NC(=O)Cc3cn(C)c4ccccc34)cc2CC(=O)N([C@@H](C)CO)C[C@H]1C | +
O=C(CN1CCN(S(=O)(=O)c2ccc3ccccc3c2)CC1)Nc1ccc(Br)cc1 | 0
CC(NS(=O)(=O)c1ccccc1)C(=O)Nc1ccccc1Sc1ccccc1 (stereo not drawn) | 0
CC(=O)c1ccc(-n2c(CCC(=O)O)ccc2-c2ccc(F)cc2)cc1 | 0
O=C(CSc1nnnn1-c1ccccc1)Nc1ccc(Cl)cc1O | 0
CCn1c(SCC(=O)Nc2ccccc2)nc2ccc(I)cc2c1=O | 0
C[C@@H]1CN([C@H](C)CO)C(=O)c2cccc(NC(=O)c3nc4ccccc4s3)c2O[C@H]1CN(C)C(=O)Nc1cccc2ccccc12 | +
COc1ccccc1CN=c1c([N+](=O)[O-])nn(-c2ccccc2)n1O | 0
Cc1ccc(C)c(OC(=O)CS(=O)c2ccccc2[N+](=O)[O-])c1 (stereo not drawn) | 0
COc1ccc(NC(=O)NCc2cccnc2)cc1OC | 0
Cc1ccc(C)c(NC(=O)CSc2nnc(-c3ccc(N)cc3)n2C)c1 | 0
COc1ccc(NC(=O)CN2CCN(S(=O)(=O)c3ccccc3)CC2)cc1 | 0
C[C@H](CO)N1C[C@H](C)[C@H](CN(C)C(=O)Nc2ccccc2)Oc2c(NC(=O)c3nc4ccccc4s3)cccc2C1=O | 0
O=C(O)c1cc(NC(=O)C2CCCO2)cc(NC(=O)C2CCCO2)c1 (stereo not drawn) | +
COc1cc(/C=C/C(=O)OC2C(COC(=O)c3cc(OC)c(OC)c(OC)c3)OC(OC3(CO)OC(CO)C(O)C3O)C(O)C2O)cc(OC)c1OC (stereo not drawn) | 0
CNC[C@@H]1OCCCC[C@@H](C)Oc2ccc(NS(=O)(=O)c3cccs3)cc2C(=O)N([C@@H](C)CO)C[C@H]1C | +
O=C(Nc1sc2c(c1C(=O)NCc1cccnc1)CCCC2)c1cccs1 | 0
COc1ccc(C(=O)NCCc2c[nH]c3ccccc23)cc1[N+](=O)[O-] | 0
CN/C(=C/[N+](=O)[O-])NCCSCc1csc(CN(C)C)n1 | +
C[C@@H]1CN([C@@H](C)CO)S(=O)(=O)c2ccc(C3=CCCC3)cc2O[C@@H]1CN(C)C(=O)Nc1ccc2c(c1)OCO2 | 0
C[C@H](CO)N1C[C@H](C)[C@@H](CN(C)C(=O)Nc2ccc3c(c2)OCO3)Oc2ccc(NC(=O)Cc3ccccc3)cc2CC1=O | +
CC(CN1CCCCC1)NC(=O)c1cc(-c2ccccn2)nc2ccc(Br)cc12 (stereo not drawn) | 0
Cc1cc(=O)oc2cc(NC(=S)NCc3cccnc3)ccc12 | +
C[C@@H]1CN([C@@H](C)CO)C(=O)Cc2cc(NC(=O)Cc3cn(C)c4ccccc34)ccc2O[C@H]1CN(C)CC1CC1 | 0
O=C1c2ccccc2C(=O)N1C[C@@H]1CCCN(Cc2cccc(OCCO)c2)C1 | 0
SMILES | ID4 binder
CCOc1ccccc1C(=O)Nc1ccc(S(=O)(=O)Nc2ccccn2)cc1 | 0
CCn1c(SCC(=O)Nc2ccc(Br)cc2F)nnc1-c1ccccc1Cl | 0
Nc1ccc(C(=O)CC2(O)C(=O)Nc3ccc(F)cc32)cc1 (stereo not drawn) | 0
Cc1ccc(-c2nn(CC(=O)NCCN3CCOCC3)c(=O)c3ccccc23)cc1 | 0
Cc1nc(SCC(=O)c2ccc3c(c2)OCCO3)c2c3c(sc2n1)CCC3 | 0
COC(=O)c1cccc(-n2c(CCC(=O)O)ccc2-c2ccc(C)cc2)c1 | 0
CNC[C@@H]1OCCCC[C@@H](C)Oc2ccc(NS(=O)(=O)c3cccs3)cc2C(=O)N([C@H](C)CO)C[C@@H]1C | 0
O=S(=O)(N[C@@H]1CCCN(Cc2ccc(OCCO)cc2)C1)c1ccc(Cl)cc1 | +
CNC[C@H]1OCCCC[C@@H](C)Oc2ccc(NS(=O)(=O)c3cccs3)cc2C(=O)N([C@H](C)CO)C[C@H]1C | 0
COc1cc(OC)c(C2=NOC(C(=O)NCc3ccco3)C2)cc1Cl (stereo not drawn) | 0
COc1ccc(NC(=O)Nc2cccc3c2O[C@@H](CN(C)S(=O)(=O)c2ccc(Cl)cc2)[C@@H](C)CN([C@@H](C)CO)C3=O)cc1 | 0
COC(=O)c1ccccc1NC(=O)Cn1nnc(-c2ccc(SC)cc2)n1 | 0
COc1cc(OC)cc(-c2nnc(SCc3cccc(C(=O)O)c3)o2)c1 | 0
CCOc1ccccc1NC(=O)CSc1nc2ccccc2c(=O)n1-c1cccc(C(F)(F)F)c1 | 0
